Rab9 prom act: activates the Rab9 promoter. Huh7 Rab9 promoter-luciferase reporter, luminescence, 24 h. Potency, µM (highest dose often 9.22 µM), most hits filed as activators. 320,000 compounds, 2.8% hits; further: nearly all actives have a fitted effect of over 60% in size
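Huh7 cells stably carrying a Rab9 promoter-luciferase reporter, 1500 cells per well in OP-MEM I with 10% FBS, treated with compound 24 hours at 37C. Luciferase activity read by luminescence after 10 minutes with Amplite reagent.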
FLuc modulator: inhibits or activates purified firefly luciferase, miR-21 counter-screen | P08659 | 360,000 compounds, 6.9% hits | Potency, µM (highest dose often 57.5 µM), usual class: inhibitors | purified FLuc, Km substrates, luminescence inhibition; further: nearly all actives have a fitted effect of over 55% in size
Target sequence (P08659 whole entry, looked up): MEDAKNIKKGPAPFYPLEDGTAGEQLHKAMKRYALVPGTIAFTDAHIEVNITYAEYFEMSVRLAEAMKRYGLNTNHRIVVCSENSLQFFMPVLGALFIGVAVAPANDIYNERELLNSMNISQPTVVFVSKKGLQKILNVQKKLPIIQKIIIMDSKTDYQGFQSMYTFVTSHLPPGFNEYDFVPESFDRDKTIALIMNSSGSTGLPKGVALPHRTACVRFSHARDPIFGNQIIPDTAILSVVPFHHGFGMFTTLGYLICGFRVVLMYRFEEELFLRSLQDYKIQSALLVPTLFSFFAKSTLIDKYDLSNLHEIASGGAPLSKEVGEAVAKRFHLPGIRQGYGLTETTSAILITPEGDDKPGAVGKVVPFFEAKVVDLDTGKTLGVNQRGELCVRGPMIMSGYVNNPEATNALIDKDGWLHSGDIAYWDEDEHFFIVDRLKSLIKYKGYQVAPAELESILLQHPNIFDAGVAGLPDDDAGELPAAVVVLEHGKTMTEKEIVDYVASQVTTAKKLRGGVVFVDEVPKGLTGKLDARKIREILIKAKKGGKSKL
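Purified P. pyralis luciferase, 10 nM final, with Km-level 10 uM D-luciferin and 10 uM ATP in 50 mM Tris acetate pH 7.5, 10 mM Mg acetate, 0.01% Tween-20, 0.05% BSA; 6-point qHTS titration about 60 µM downward; luminescence read.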
ELG1 genotox: induces genotoxicity in HEK293T cells with luciferase-tagged ELG1. AID 504466. Potency, µM (doses to about 46 µM), most hits filed as activators. 330,000 compounds, 1.3% hits. HEK293T ELG1-luciferase reporter, luminescence, 16 h; further: nearly all actives have a fitted effect of over 60% in size
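16 hr compound incubation (37 °C, 5% CO2) of HEK293T cells carrying luciferase-tagged ELG1; luciferase then measured by ONE-Glo luminescence after 30 min at RT.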
NPC1 prom act: NPC1 promoter activation | Huh7 NPC1 promoter luciferase reporter, 24 h | Potency, µM (series often up to 9.22 µM), actives largely listed as activators | 320,000 compounds, 2.4% hits | AID 485313; further: nearly all actives have a fitted effect of over 60% in size
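Compounds in DMSO were transferred onto Huh7 NPC1-luciferase reporter cells pre-incubated 2 h; after 24 h at 37 °C, Amplite reagent was dispensed and luminescence recorded 10 min later.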
SMN2 splice up: enhancers of SMN2 splice variant expression; HEK293 SMN2-luciferase splicing reporter, luminescence, 30-36 h; Potency, µM (highest dose often 46.1 µM), most hits filed as activators; 210,000 compounds, 2.8% hits; further: nearly all actives have a fitted effect of over 55% in size
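qHTS luciferase splicing reporter: luminescence rises when SMN2 exon 7 is included in transfected HEK293 cells. Compound exposure lasted 30-36 h at 37C, with 4.5 mM final sodium butyrate as control, followed by a ONE-Glo read.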
Numbers stand for hits; – = inactive; ? = inconclusive; · = no result shown; [ ] = dose if it differs, or a comment. An excerpt weighted towards active compounds, which were near 7.5% of everything screened. The call rests on the fitted dose curve; in most records, active means well fitted curve in the direction sought with a large enough effect; inconclusive means small, poorly fitted or top-dose-only effect, or another doubt; inactive means no such curve, though single readings can be large; an effect the other way counts as inactive or inconclusive.

SMILES | Rab9 prom act | FLuc modulator | ELG1 genotox | NPC1 prom act | SMN2 splice up
O=C1C2C3C=CC(C4CC34)C2C(=O)N1/N=C/c1ccc(-c2ccc(Cl)cc2[N+](=O)[O-])o1 (centres undefined) | – | – | – | – | –
Cc1cc2nc(-c3cccc(NC(=O)CSc4ccc(Cl)cc4)c3)oc2cc1C | · | 1.9µM | · | · | –
Cc1ccc(NC(=O)c2ccc(C(=O)c3ccccc3)cc2)nc1 | – | 19µM | ? | – | ·
N#Cc1ccc(OCC(=O)NC2CCCCCC2)cc1 | · | · | – | · | ·
COc1cccc(NC(=O)c2ccc3nc(C)sc3c2)c1 | 1.1µM | 11µM | 23µM | 1.6µM | ·
O=C(N/N=C/c1cccnc1)C(O)(c1ccccc1)c1ccccc1 | – | – | – | – | –
COc1cccc(C2NC(=O)NC(C)=C2C(=O)Nc2cccc(C)c2C)c1 (centres undefined) | – | – | – | – | –
CCCn1cc(NC(=O)c2cc(-c3ccccc3)on2)cn1 | ? | 13µM | 23µM | – | –
Cc1ccc(-c2cc(C(=O)N/N=C/c3ccc(F)cc3)n[nH]2)o1 | – | ? | – | – | ·
COc1ccccc1/C=C/C=N/NC(=O)c1cccs1 | 3.2µM | 11µM | ? | 2.5µM | ·
CCCc1ccc(S(=O)(=O)N2CCN(C(C)C(=O)NCc3ccccc3)CC2)cc1 (centres undefined) | – | – | – | – | ·
CCOC(=O)C(=CNc1cc(C)ccn1)C(=O)OCC | – | – | – | – | –
CCC(C)NC(=O)Cn1c(-c2cccs2)cc2cc(Cl)ccc21 (centres undefined) | · | – | · | · | ·
CCN(CC)c1ccc(N=C2C(=O)Nc3ccccc32)cc1 | – | 6.75µM | – | – | ·
Cc1cccc(/N=C/c2nc(-c3ccccc3Br)oc2O)n1 | – | 7.6µM | – | – | –
CC(C)(C)CC(C)(C)c1cc(O)c(O)c(CN2CCCCC2)c1 | · | · | · | · | –[9.22 µM]
Cc1cc(C)nc(SCC(=O)c2ccc(C)c(C)c2)n1 | – | – | – | – | ·
COc1cccc(OCc2cc(C(=O)N3CCCC3c3ccccn3)no2)c1 (centres undefined) | 2.8µM | 15µM | ? | 2.2µM | ·
Fc1ccc(-c2nnn(Cc3ccc(F)cc3Cl)n2)cc1 | – | ? | – | – | ·
CCC(CC)c1nnc(NC(=O)c2cc(-c3ccccc3)nc3ccccc23)s1 | – | – | – | – | ·
CC/C=C/C#N | · | · | · | · | –
CNc1ccc(-c2nc(-c3ccncc3)no2)cc1[N+](=O)[O-] | · | – | · | · | ·
CCOc1ccc(CCNC(=O)CSc2n[nH]c(N)n2)cc1OCC | – | – | – | – | ·
CCOC(=O)C1CCN(c2nc3c(S(=O)(=O)c4ccccc4)nnn3c3ccsc23)CC1 | · | – | · | · | ·
CC(C)(C)n1ncc2c(=O)n(CC(=O)c3ccc(Cl)cc3)cnc21 | 3.2µM | 7.6µM | – | 2.8µM | 18µM
SMILES | Rab9 prom act | FLuc modulator | ELG1 genotox | NPC1 prom act | SMN2 splice up
Oc1ccc(COC2CCN(Cc3ccccc3)C2)c2cccnc12 (centres undefined) | – | – | · | – | ·
Cc1nc2ccc(C(=O)N3CCCC(CO)(Cc4ccc(F)cc4F)C3)cc2nc1C (centres undefined) | – | – | – | – | ·
COc1cc(/C=C/c2ccc3cccc(OC)c3n2)c(OC(C)=O)c([N+](=O)[O-])c1 | – | – | – | – | –
Cc1c(C)c2ccc(OCC(=O)Nc3nccs3)cc2oc1=O | 0.5µM | 0.95µM | 1µM | 0.28µM | ·
COc1ccc(CC(C)N2CCN(c3cccc(C(F)(F)F)c3)CC2)cc1OC (centres undefined) | – | – | – | – | –
CN(C)S(=O)(=O)c1cccc(-c2nnc(-c3ccccc3)o2)c1 | ? | 24µM | ? | ? | –
CC(C)(C)OC(=O)N/N=C\C=C\c1ccc2c(c1)OCO2 | 1.6µM | 7.6µM | ? | 4µM | –[1.84 µM]
O=C(Nc1nnc(/C=C/c2ccccc2)s1)c1ccco1 | – | 12µM | – | – | ·
O=C(Nc1cccc(Cl)c1)c1cc(-c2ccco2)on1 | – | 2.7µM | – | – | ·
Brc1ccccc1-n1nnc(-c2cccnc2)n1 | ? | 16.9µM | – | ? | ·
CCOC(=O)c1[nH]c(C)c(C(=O)OCc2ccc(C)cc2)c1C | – | – | – | – | ·
COc1ccc(NC(=O)/C=C/c2ccc(Cl)cc2)cc1 | 2.5µM | · | · | 2.1µM | 11µM
COc1ccc(-c2nc3c(c4c2C[C@H](c2ccccc2)OC4)CN(C(=O)c2cc(I)ccc2F)CC3)c(C)c1 | · | · | · | · | –[9.22 µM]
CC(=O)c1cccc(NC(=O)c2cc3nc(C)cc(C)n3n2)c1 | 2µM | 7.57µM | 8.2µM | ? | 12.6µM
C=CCNC(=S)N/N=C/c1ccc(-c2ccc(OC)cc2)o1 | – | 19µM | – | – | –
Cn1cccc1CNC(=O)Nc1ccccc1 | ? | 19µM | ? | – | ?
NC(=O)C1CCN(c2nc(-c3ccc4c(c3)OCCO4)cs2)CC1 | 2.8µM | 4.8µM | – | 1.4µM | ·
O=S(=O)(Cc1cc(-c2ccc(Cl)cc2)no1)c1ccccc1 | 3.5µM | ? | 9.2µM | ? | 13µM
O=C(Nc1ccccn1)c1cc(-c2ccc(Cl)s2)nc2ccccc12 | – | ? | – | – | ·
Cc1ccc(-c2nc(-c3ccncc3)no2)cc1C | 0.562µM | 0.757µM | 2.31µM | 0.708µM | ·
O=C(Nc1ccc(Cl)c(Cl)c1)c1ccncc1 | – | ? | – | – | –
COCCN1CCC(CNCc2c(C(=O)N3CCCCC3)nc3c(C)cccn23)C1 (centres undefined) | – | – | – | – | ·
COC(=O)c1ccc(/C=C/c2c(-c3ccsc3)oc3ccc(N4CCOCC4)cc23)cc1 | – | ? | – | – | ·
CCOc1ccccc1NC(=O)C(c1ccccc1)N1Cc2ccccc2C1=O (centres undefined) | · | – | · | · | ·
COc1ccccc1N1CCN(C(=O)COc2ccc(S(=O)(=O)NC(C)(C)C)cc2)CC1 | – | – | – | – | ·
SMILES | Rab9 prom act | FLuc modulator | ELG1 genotox | NPC1 prom act | SMN2 splice up
O=C(Nc1nsc(-c2ccccc2)n1)c1ccc(F)cc1 | 2.24µM | 9.53µM | ? | 3.55µM | ?
CC(C)(C)c1ccc(/C=C/C(=O)Nc2cccnc2)cc1 | 1.1µM | 2.7µM | 2.3µM | 2µM | ·
NC(N)=N/N=C(/c1ccccc1)c1ccc(O)cc1O | · | · | · | · | –[9.22 µM]
CCn1c(=O)c2cc(C(=O)NC3CCC(C)CC3)sc2c2ccccc21 (centres undefined) | · | – | · | · | –
O=C(/C=N/NC(=O)c1ccc(Cl)cc1Cl)c1ccccc1 | ? | 2.69µM | – | – | ·
c1ccc(-c2nccc(-c3ccco3)n2)nc1 | – | – | – | – | –
COc1ccc(-c2cc3ccc(O)c(CN4CCCC4)c3oc2=O)cc1OC | · | 15µM | · | · | ·
O=C(COc1ccc2c(c1)OCO2)Nc1ccc(Cl)cn1 | 3.5µM | 13µM | ? | 2µM | ·
CC1CN(C(=O)N2CCC(C(=O)NC3CCCCCC3)CC2)c2ccccc2O1 (centres undefined) | · | – | · | · | ·
CC1CCN(S(=O)(=O)c2ccc(C(=O)Nc3ccccn3)cc2)CC1 | – | ? | 21µM | ? | ·
Cc1c(/C=N/Nc2ccc(C(=O)O)cc2)c2ccccc2n1C | 1.41µM | 10.7µM | ? | 2.24µM | ·
CCOC(=O)c1ccccc1NC(=O)c1ccc2c(Cl)c3c(nc2c1)CCC3 | · | 5.4µM | · | · | –
O=C(Nc1ccc(CCC(=O)N2CCCC2)cc1)c1ncn[nH]1 | – | ? | – | – | –

Bioassay records as filed in PubChem.
